From PubChem
NPC1 prom act: qHTS Assay for NPC1 Promoter Activators | Huh7 NPC1 promoter luciferase reporter, 24 h | Potency, µM (highest dose often 9.22 µM), usual class: activators | 320,000 compounds, 2.4% hits; also: nearly all actives have a fitted effect of over 60% in size
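Stable NPC1-promoter luciferase Huh7 line; cpd (DMSO) 24 h, 37 °C, 5% CO2; Amplite luciferase reagent 10 min RT; luminescence readout. qHTS format.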
FLuc counter: qHTS profiling assay for firefly luciferase inhibitor/activator using purifed enzyme and Km concentrations of substrates (counterscreen for miR-21 project); 360,000 compounds, 6.9% hits; Potency, µM (titrated, usually from 57.5 µM), most hits filed as inhibitors; purified FLuc, Km substrates, luminescence inhibition; AID 588342, 2011; Luciferin 4-monooxygenase (Photinus pyralis), P08659; also: nearly all actives have a fitted effect of over 55% in size
Target sequence (P08659 whole entry, looked up): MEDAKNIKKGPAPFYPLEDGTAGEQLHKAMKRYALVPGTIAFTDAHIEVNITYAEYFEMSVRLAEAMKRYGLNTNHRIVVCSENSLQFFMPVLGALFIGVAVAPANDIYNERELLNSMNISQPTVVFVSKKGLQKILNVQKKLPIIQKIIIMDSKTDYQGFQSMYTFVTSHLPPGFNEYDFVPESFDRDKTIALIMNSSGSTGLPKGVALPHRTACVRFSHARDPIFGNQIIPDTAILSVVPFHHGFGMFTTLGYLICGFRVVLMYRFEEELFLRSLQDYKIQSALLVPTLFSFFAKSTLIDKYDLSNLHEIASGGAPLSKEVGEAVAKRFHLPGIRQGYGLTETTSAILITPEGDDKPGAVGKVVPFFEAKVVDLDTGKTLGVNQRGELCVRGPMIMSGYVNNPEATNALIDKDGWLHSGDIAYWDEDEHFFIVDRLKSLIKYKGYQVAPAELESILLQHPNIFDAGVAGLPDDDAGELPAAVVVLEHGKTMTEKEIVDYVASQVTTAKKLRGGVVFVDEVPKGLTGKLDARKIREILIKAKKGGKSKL
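Purified P. pyralis luciferase, 10 nM final, with Km-level 10 uM D-luciferin and 10 uM ATP in 50 mM Tris acetate pH 7.5, 10 mM Mg acetate, 0.01% Tween-20, 0.05% BSA; 6-point qHTS titration about 60 µM downward; luminescence read.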
SMN2 splice enh: qHTS Assay for Enhancers of SMN2 Splice Variant Expression. Potency, µM (doses to about 46.1 µM), hits mostly activators. HEK293 SMN2-luciferase splicing reporter, luminescence, 30-36 h. 210,000 compounds, 2.8% hits; also: nearly all actives have a fitted effect of over 55% in size
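HEK293 cells carry an SMN2 […]–luciferase reporter in which exon 7 inclusion puts luciferase in frame. Cells were plated 10-12 h before compound addition, then incubated 30-36 h at 37C. ONE-Glo luminescence was read; sodium butyrate at 4.5 mM final served as control.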
Rab9 prom act: qHTS Assay for Rab9 Promoter Activators; Huh7 Rab9 promoter-luciferase reporter, luminescence, 24 h; Potency, µM (top dose mostly 9.22 µM), hits mostly activators; 320,000 compounds, 2.8% hits; AID 485297, 2010; also: nearly all actives have a fitted effect of over 60% in size
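Stable Rab9-luc Huh7, 1500 cells/well, 2 h settle; cmpd in DMSO, 24 h, 37 °C/5% CO2; luciferase reagent 10 min RT; luminescence.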
KinaseGlo FLuc: Counterscreen for Luciferase (Kinase-Glo TM) Inhibition; Luciferin 4-monooxygenase (Photuris pensylvanica), Q27757; Kinase-Glo luciferase, ATP luminescence, 8 min; Potency, µM (top dose mostly 38.3 µM), actives largely listed as inhibitors; 200,000 compounds, 0.28% hits; also: nearly all actives have a fitted effect of over 60% in size
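Compound is pinned into ATP-containing buffer (10 uM ATP, imidazole pH 7.2, 7 mM MgCl2). Kinase-Glo luciferase reagent is then added. Light output is recorded following an 8-min room-temperature incubation.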
Hits are given with their value; ! = repeats disagree; [ ] = dose if it differs, or a comment. Shown are actives, neighbours in structure and some others; about 7.3% of the full set was active somewhere. Calls follow the shape of the dose curve; as a rule, active = well fitted curve in the direction sought with a large enough effect; inconclusive = small, poorly fitted or top-dose-only effect, or another doubt; inactive = no such curve, though single readings can be large; an effect the other way counts as inactive or inconclusive.

Screening Cc1c(C)c2ccc(OCc3ccc(C(=O)O)o3)c(C)c2oc1=O returned NPC1 prom act inactive, FLuc counter 11µM, SMN2 splice enh inactive, Rab9 prom act inactive and KinaseGlo FLuc inactive.
For COCCNC(=O)c1ccccc1NC(=O)c1nsc2ccccc12 the results were FLuc counter 19µM.
COc1ccc(NC(=O)Nc2nccs2)cc1 was read as NPC1 prom act inactive, FLuc counter 6.75µM, SMN2 splice enh 14.1µM, Rab9 prom act inactive and KinaseGlo FLuc inactive.
For Cc1cc(C)n2nc(-c3ccc(F)cc3)nc2n1 the results were NPC1 prom act 4µM, FLuc counter 17µM, SMN2 splice enh inconclusive, Rab9 prom act inconclusive and KinaseGlo FLuc inactive.
`O=C(Nc1nnc(-c2ccc(F)cc2)s1)Nc1ccccc1F` gave NPC1 prom act inactive, FLuc counter inactive and Rab9 prom act inactive.
`Cc1cccc(NC(=O)NCCn2c(=O)oc3ccc(C)cc32)c1` gave FLuc counter inactive and SMN2 splice enh inactive.
O=C(CCCN1C(=O)c2cccc3cccc(c23)C1=O)NC1CCS(=O)(=O)C1 (configuration not stated) was read as NPC1 prom act inactive, FLuc counter 4.78µM, Rab9 prom act inactive and KinaseGlo FLuc inactive.
`CCn1cc2nc(SCC(=O)Nc3ccc(C)cc3C)n(Cc3ccc(C)cc3)c(=O)c2n1` gave FLuc counter inactive.
For Cc1ccc(C(=O)Nc2cccc(-c3ccc(N4CCOCC4)nn3)c2)cc1[N+](=O)[O-] the results were NPC1 prom act inconclusive, FLuc counter inconclusive and Rab9 prom act 3.2µM.
Screening COc1ccc(NC(=O)C(C)n2nc(C)c3c(C)n(-c4ccccc4)nc3c2=O)cc1Cl (configuration not stated) returned FLuc counter inactive.
Screening Cc1ccc(N2CCN(c3nc4ccc(C)cc4n4nnnc34)CC2)c(C)c1 returned FLuc counter inactive.
CCc1nc(-c2cc(S(=O)(=O)N3CCN(c4ccc(F)cc4)CC3)ccc2OC)no1 was read as FLuc counter inactive.
Screening O=C(NCc1ccccc1)c1cccn1-c1nnc(N2CCCC2)s1 returned FLuc counter inactive.
`NC(=S)N/N=C1\CC(c2ccc3c(c2)OCCCO3)Oc2ccc(F)cc21` (configuration not stated) gave NPC1 prom act inactive, FLuc counter 15.1µM and Rab9 prom act inactive.
For C[C@H]1[C@H](C)OC(=O)C[C@H](O)C[C@H](O)C[C@H](O)CC[C@H](O)[C@H](O)CC(=O)C[C@H](O)[C@H](C(=O)O)[C@H](O)C[C@H](O[C@@H]2O[C@@H](C)[C@H](O)[C@@H](N)[C@@H]2O)C=CC=CC=CC=CCCC=CC=C[C@@](C)(O)[C@H]1O the results were SMN2 splice enh inactive[9.22 µM] and KinaseGlo FLuc inactive[7.66 µM].
Cc1cc(N2CCN(c3ccc(F)cc3)CC2)nc2cc(O)ccc12 was read as NPC1 prom act inactive, FLuc counter inconclusive, SMN2 splice enh inactive, Rab9 prom act inactive and KinaseGlo FLuc inactive.
Screening CCOc1ccc(N(CC(=O)Nc2ccc(C)cc2)S(C)(=O)=O)cc1 returned NPC1 prom act 3.5µM, FLuc counter 15µM and Rab9 prom act 0.89µM.
`CCOc1ccccc1NC(=O)C(C)N(c1ccccc1)S(C)(=O)=O` (configuration not stated) gave FLuc counter inactive and SMN2 splice enh inactive.
`Cc1nn(-c2nc3ccccc3s2)c(N)c1-c1ccc(Cl)cc1` gave NPC1 prom act inconclusive, FLuc counter 3.01µM, SMN2 splice enh 11.2µM, Rab9 prom act inconclusive and KinaseGlo FLuc inactive.
Screening Cc1c(/C=C/C(=O)c2ccc(C(C)C)cc2)cnn1C returned NPC1 prom act inactive, FLuc counter 1.9µM, SMN2 splice enh inactive, Rab9 prom act inconclusive and KinaseGlo FLuc inactive.
`CCOC(=O)CCn1nc(C)c2c(C)n(-c3ccccc3)nc2c1=O` gave FLuc counter inactive and SMN2 splice enh inactive.
`CC1CCc2nn(CC(=O)Nc3ccccc3Cl)cc2C1` (configuration not stated) gave FLuc counter inactive and SMN2 splice enh inactive.
For Cc1cc(NS(=O)(=O)c2ccc(NC(=S)NC(=O)/C=C/c3ccccc3)cc2)no1 the results were NPC1 prom act inactive, FLuc counter inactive and Rab9 prom act inactive.
Cc1cccc(N=C2N=C(N)c3ccccc32)c1 was read as NPC1 prom act inactive, FLuc counter inactive, SMN2 splice enh inactive, Rab9 prom act inactive and KinaseGlo FLuc inactive.
`CN1CCN(c2ccc(-c3nc(-c4ccccc4)no3)cc2[N+](=O)[O-])CC1` gave FLuc counter inactive.
`c1ccc(Oc2cc(-n3cccn3)ncn2)cc1` gave NPC1 prom act inconclusive, FLuc counter 12µM, SMN2 splice enh 22µM, Rab9 prom act 3.2µM and KinaseGlo FLuc inactive.
Cc1ccc(C(=O)Nc2ccc3c(c2)CCC3)cc1 was read as NPC1 prom act inconclusive, FLuc counter 0.379µM, SMN2 splice enh 1.41µM, Rab9 prom act 0.316µM and KinaseGlo FLuc inactive.
`CC(=O)Nc1nonc1-c1nnc(SCC(=O)Nc2ccc(C)c(Cl)c2)n1C` gave FLuc counter inactive.
`O=C(CCC1CCCN(C(=O)c2ccc3c(c2)OCCO3)C1)NCc1ccccc1F` (configuration not stated) gave NPC1 prom act inactive, FLuc counter 17µM and Rab9 prom act 2.8µM.
`O=C(N/N=C/c1ccc(O)cc1)c1ccncc1` gave NPC1 prom act inactive, FLuc counter inactive and Rab9 prom act inactive[1.84 µM].
Screening CCn1c(SCC(=O)O)nnc1-c1cc2c(C)nn(-c3ccccc3)c2s1 returned NPC1 prom act inactive, FLuc counter 9.5µM, SMN2 splice enh inactive, Rab9 prom act inactive and KinaseGlo FLuc inactive.
Cc1cccc(NC(=O)Nc2ccccn2)c1C was read as NPC1 prom act inconclusive, FLuc counter 9.5µM and Rab9 prom act 4µM.
`COc1ccc(Cc2nc3ccc(C(=O)NCC(C)(C)OC)cc3o2)cc1` gave NPC1 prom act 3.5µM, FLuc counter 19µM and Rab9 prom act 3.5µM.
Cc1cccc2sc(NNC(=O)c3cc(=O)c4ccccc4o3)nc12 was read as NPC1 prom act inconclusive, FLuc counter 4.8µM and Rab9 prom act inconclusive.
Screening COc1cccc2cc(C(=O)c3ccccc3)oc12 returned NPC1 prom act inconclusive, FLuc counter 9.5µM, SMN2 splice enh inconclusive, Rab9 prom act 3.5µM and KinaseGlo FLuc inactive.
For CCN(CC)c1ccc(NC(=O)c2ccccc2F)cc1 the results were NPC1 prom act inconclusive, FLuc counter 6µM, SMN2 splice enh 11µM, Rab9 prom act 0.56µM and KinaseGlo FLuc inactive.
Cc1c2ccccc2nc2c(F)c(NC(C)C)c(F)c(F)c12 was read as NPC1 prom act inconclusive, FLuc counter 3µM, SMN2 splice enh 16µM, Rab9 prom act inconclusive and KinaseGlo FLuc inactive.
`COc1cc2nc(NC(=O)c3ccc(S(=O)(=O)N4CCCC4)cc3)sc2cc1OC` gave FLuc counter inactive.
